Records with an inconclusive call do not appear. Active and inactive are the calls of the source. Calls come from the whole dose curve; as a rule, active = well fitted inhibition curve with a large enough effect; inconclusive = small, poorly fitted or top-dose-only effect; inactive = flat fitted curve, though single readings scatter.
Potency is the fitted concentration of half-maximal effect.

One assay has as its system DIV14. Put plainly: qHTS profiling for inhibitors of Plasmodium falciparum proliferation (AID 504749).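 For activity, negative = inhibition: 0% = DMSO vehicle and full inhibition = artemisinin control.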 Note: nearly all actives have a fitted effect of over 60% in size. As to conditions: P. falciparum in erythrocytes, SYBR Green DNA, 72 h; series mostly up to 28.7 µM; activity, negative = inhibition: at the top concentration. Summed up: (§1)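 Three-day growth assay of blood-stage parasites in erythrocytes (0.3% parasitemia, 2.5% hematocrit) at 37 C, 5% CO2, quantified by SYBR Green DNA staining after overnight detergent lysis.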
On to `CC(C)C(=O)Nc1ccc([N+](=O)[O-])c(C(F)(F)F)c1`, for which the “activity, negative = inhibition” value was -1.65% (inactive).

On to `CCOC(=O)C(C)(C)Oc1ccc(Cl)cc1`, for which the “activity, negative = inhibition” value is 4.05% (inactive).

`CC(CCc1ccc(O)cc1)NCCc1ccc(O)c(O)c1` (centres undefined): the “activity, negative = inhibition” value is 6.84% (inactive). The same measure, in the same setting: the value for `Cc1cn([C@H]2C[C@H](N=[N+]=[N-])[C@@H](CO)O2)c(=O)[nH]c1=O` was 1.67% (inactive); that for `Cc1cc(C(C)(C)C)c(O)c(C)c1CC1=NCCN1` was -11.9% (inactive). The same measure, in the same setting: the figure for `NS(=O)(=O)c1cc2c(cc1Cl)NCNS2(=O)=O` is -2.24% (inactive); for `CCOC(=O)c1ncn2c1CN(C)C(=O)c1cc(F)ccc1-2` it is -3.27% (inactive).

With `Clc1ccc2nsnc2c1NC1=NCCN1`, the “activity, negative = inhibition” value is -1.38% (inactive).

With `Cn1c(=O)c2c(ncn2C)n(C)c1=O`, the “activity, negative = inhibition” value was 22.4% (inactive). The same measure, in the same setting: the figure for `CC(C)Cc1ccc(C(C)C(=O)O)cc1` (centres undefined) is -5.85% (inactive); for `Cn1cnc2c1c(=O)[nH]c(=O)n2C` it is -12.8% (inactive).

On to `Cn1c(=O)c2[nH]cnc2n(C)c1=O`, for which the “activity, negative = inhibition” value is 17.3% (inactive). Turning to `NCCCCCC(=O)O`, the “activity, negative = inhibition” value was -1.34% [at 12.8 µM] (inactive). The same measure, in the same setting: the value for `CC(C)(Oc1ccc(C2CC2(Cl)Cl)cc1)C(=O)O` (centres undefined) was 6.08% (inactive); that for `CN1C(C(=O)Nc2ccccn2)=C(O)c2ccccc2S1(=O)=O` was -3.51% [at 12.8 µM] (inactive). In the case of `N[C@@H](Cc1c[nH]c2ccc(O)cc12)C(=O)O`, the “activity, negative = inhibition” value was -15.5% (inactive). Still for that read-out and setting: the figure for `COc1cc2c(c(OC)c1OC)-c1ccc(OC)c(=O)cc1[C@@H](NC(C)=O)CC2` is -4.58% (inactive).

In the case of `Cc1cnc(C(=O)NCCc2ccc(S(=O)(=O)NC(=O)NC3CCCCC3)cc2)cn1`, the “activity, negative = inhibition” value is -8.87% (inactive). As to `CN1CCN2c3ccccc3Cc3ccccc3C2C1` (centres undefined), the “activity, negative = inhibition” value is -3.03% (inactive). Still for that read-out and setting: the figure for `Nc1nnc(-c2cccc(Cl)c2Cl)c(N)n1` is -1.83% (inactive); for `CC[N+](CC)(CC)CCOc1cccc(OCC[N+](CC)(CC)CC)c1OCC[N+](CC)(CC)CC` it is -3.35% (inactive); for `Cc1ccc(C(=O)Nc2ccc(S(=O)(=O)O)c3cc(S(=O)(=O)O)cc(S(=O)(=O)O)c23)cc1NC(=O)c1cccc(NC(=O)Nc2cccc(C(=O)Nc3cc(C(=O)Nc4ccc(S(=O)(=O)O)c5cc(S(=O)(=O)O)cc(S(=O)(=O)O)c45)ccc3C)c2)c1` it is -0.685% (inactive). On the same count and under the same terms, the value for `CS(=O)(=O)Nc1ccc([N+](=O)[O-])cc1Oc1ccccc1` was -0.915% [at 12.8 µM] (inactive); that for `CC(=O)OCC(CCn1cnc2cnc(N)nc21)COC(C)=O` was 0.0134% (inactive). As to `C[C@](N)(Cc1ccc(O)c(O)c1)C(=O)O`, the “activity, negative = inhibition” value is -11.4% (inactive). On the same count and under the same terms, the figure for `COc1ccccc1OCC(O)CN1CCN(CC(=O)Nc2c(C)cccc2C)CC1` (centres undefined) is -10.4% (inactive); for `Cc1cn([C@H]2C=C[C@@H](CO)O2)c(=O)[nH]c1=O` it is 8.81% (inactive). For the molecule `Clc1ccccc1C(c1ccccc1)(c1ccccc1)n1ccnc1`, the Potency was 455 nM (active).

`CC(C)(C)C(=O)Oc1ccc(S(=O)(=O)Nc2ccccc2C(=O)NCC(=O)O)cc1`: the “activity, negative = inhibition” value was 8.1% (inactive). On the same count and under the same terms, the value for `NC(=O)OCC(COC(N)=O)c1ccccc1` was -0.976% (inactive); that for `O=c1c(-c2ccc(O)cc2)coc2cc(O)cc(O)c12` was -12% (inactive). As to `NCCc1cnc[nH]1`, the “activity, negative = inhibition” value is -5.29% (inactive). On the same count and under the same terms, the figure for `CN(C)c1nc(N(C)C)nc(N(C)C)n1` is 1.23% [at 12.8 µM] (inactive).

The next assay concerns DIV17. The assay is described as above. As to conditions: P. falciparum in erythrocytes, SYBR Green DNA, 72 h; series mostly up to 28.7 µM; activity, negative = inhibition: at the top concentration. In a few lines: as §1
Consider `CC(C)C(=O)Nc1ccc([N+](=O)[O-])c(C(F)(F)F)c1`, for which the “activity, negative = inhibition” value was -9.37% (inactive). The same measure, in the same setting: the value for `NC(=O)NO` was 0.0418% (inactive); that for `CCOC(=O)C(C)(C)Oc1ccc(Cl)cc1` was -4.22% (inactive).

Take `CC(CCc1ccc(O)cc1)NCCc1ccc(O)c(O)c1` (centres undefined): the “activity, negative = inhibition” value is 11% (inactive).

Regarding `Cc1cn([C@H]2C[C@H](N=[N+]=[N-])[C@@H](CO)O2)c(=O)[nH]c1=O`, the “activity, negative = inhibition” value is 0.898% (inactive). The same measure, in the same setting: the value for `Cc1cc(C(C)(C)C)c(O)c(C)c1CC1=NCCN1` was -9.85% (inactive).

In the case of `NS(=O)(=O)c1cc2c(cc1Cl)NCNS2(=O)=O`, the “activity, negative = inhibition” value is 5.46% (inactive). Still for that read-out and setting: the figure for `CCOC(=O)c1ncn2c1CN(C)C(=O)c1cc(F)ccc1-2` is 10.8% (inactive). Still for that read-out and setting: the value for `Clc1ccc2nsnc2c1NC1=NCCN1` was 1.51% (inactive); that for `Cn1c(=O)c2c(ncn2C)n(C)c1=O` was 9.53% (inactive); that for `CC(C)Cc1ccc(C(C)C(=O)O)cc1` (centres undefined) was 3.49% (inactive). On the same count and under the same terms, the value for `Cn1cnc2c1c(=O)[nH]c(=O)n2C` was -11.7% (inactive). As for `Cn1c(=O)c2[nH]cnc2n(C)c1=O`, the “activity, negative = inhibition” value is 8.31% (inactive). Same read-out and setting: the value for `NCCCCCC(=O)O` was 4.79% [at 12.8 µM] (inactive); that for `CC(C)(Oc1ccc(C2CC2(Cl)Cl)cc1)C(=O)O` (centres undefined) was 7.19% (inactive). Same read-out and setting: the value for `CN1C(C(=O)Nc2ccccn2)=C(O)c2ccccc2S1(=O)=O` was -2.13% [at 12.8 µM] (inactive); that for `N[C@@H](Cc1c[nH]c2ccc(O)cc12)C(=O)O` was -9.39% (inactive); that for `COc1cc2c(c(OC)c1OC)-c1ccc(OC)c(=O)cc1[C@@H](NC(C)=O)CC2` was -2.3% (inactive). Still for that read-out and setting: the figure for `Cc1cnc(C(=O)NCCc2ccc(S(=O)(=O)NC(=O)NC3CCCCC3)cc2)cn1` is -7.81% (inactive); for `CN1CCN2c3ccccc3Cc3ccccc3C2C1` (centres undefined) it is 4.96% (inactive); for `Nc1nnc(-c2cccc(Cl)c2Cl)c(N)n1` it is -0.0417% (inactive). As for `CC[N+](CC)(CC)CCOc1cccc(OCC[N+](CC)(CC)CC)c1OCC[N+](CC)(CC)CC`, the “activity, negative = inhibition” value was -12.6% (inactive). Turning to `Cc1ccc(C(=O)Nc2ccc(S(=O)(=O)O)c3cc(S(=O)(=O)O)cc(S(=O)(=O)O)c23)cc1NC(=O)c1cccc(NC(=O)Nc2cccc(C(=O)Nc3cc(C(=O)Nc4ccc(S(=O)(=O)O)c5cc(S(=O)(=O)O)cc(S(=O)(=O)O)c45)ccc3C)c2)c1`, the “activity, negative = inhibition” value was -2.15% (inactive). Take `CS(=O)(=O)Nc1ccc([N+](=O)[O-])cc1Oc1ccccc1`: the “activity, negative = inhibition” value is -3.9% [at 12.8 µM] (inactive).

Regarding `CC(=O)OCC(CCn1cnc2cnc(N)nc21)COC(C)=O`, the “activity, negative = inhibition” value is 3.11% (inactive). The same measure, in the same setting: the figure for `C[C@](N)(Cc1ccc(O)c(O)c1)C(=O)O` is -16.1% (inactive); for `COc1ccccc1OCC(O)CN1CCN(CC(=O)Nc2c(C)cccc2C)CC1` (centres undefined) it is -0.399% (inactive); for `Cc1cn([C@H]2C=C[C@@H](CO)O2)c(=O)[nH]c1=O` it is -4.22% (inactive). With `Clc1ccccc1C(c1ccccc1)(c1ccccc1)n1ccnc1`, the Potency is 287 nM (active). With `CC(C)(C)C(=O)Oc1ccc(S(=O)(=O)Nc2ccccc2C(=O)NCC(=O)O)cc1`, the “activity, negative = inhibition” value is 5.34% (inactive). In the case of `NC(=O)OCC(COC(N)=O)c1ccccc1`, the “activity, negative = inhibition” value was -8.16% (inactive).

Consider `O=c1c(-c2ccc(O)cc2)coc2cc(O)cc(O)c12`, for which the “activity, negative = inhibition” value was -13.2% (inactive).

In the case of `CCCNCC(O)COc1ccccc1C(=O)CCc1ccccc1` (centres undefined), the Potency was 536 nM (active).

Take `NCCc1cnc[nH]1`: the “activity, negative = inhibition” value is 1.69% (inactive). Same read-out and setting: the figure for `CN(C)c1nc(N(C)C)nc(N(C)C)n1` is -1.95% [at 12.8 µM] (inactive). As to `CC(C)NCC(O)c1ccc(O)c(O)c1` (centres undefined), the “activity, negative = inhibition” value was -8.98% (inactive).

The values are drawn from PubChem BioAssay (NCATS).
